TTR transcr act = activators of transthyretin transcription; activation, % at 16.7 µM; SH-SY5Y TTR promoter Gaussia luciferase, luminescence; 100% = recombinant luciferase protein wells; 92,000 compounds, 1.3% hits;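 active means activation above the mean of all tested compounds plus 3 SD, cut at about 9.5% in these data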;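 further: cells exposed to compounds for one day before reading; 0% = median of all test compound wells on the plate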
TTR inh HuH7 = HuH7 TTR transcription inhibition, counter-screen. shares compounds with TTR transcr act. HuH7 TTR promoter-Gaussia luciferase reporter, luminescence. inhibition, % at 16.7 µM. 1,100 compounds, 4% hits. AID 1117279;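 active means average inhibition above the solvent-only control wells' mean plus 3 SD, cut at about 15% in these data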;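 further: 0% = cells with DMSO only and 100% = cells with inhibitor control FD; inhibitors lower well luminescence so higher value means more inhibition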
TTR up confirm = confirmation of human transthyretin transcription activators | shares compounds with TTR transcr act | SHSY5Y TTR promoter Gaussia luciferase, luminescence; 100% = purified Lucia enzyme wells, no cells | activation, % at 16.7 µM | 1,100 tested, under 10 active;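 active means mean activation above a set limit taken from the earlier primary screen, cut at about 11% in these data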;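 further: 0% = DMSO-treated cells and 100% = recombinant Lucia luciferase without cells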
Starred values were filed as active, the others as inactive. The sample as a whole holds a higher share of hits than the screen did.

SMILES	TTR transcr act	others
COc1ccccc1Cn1nc(C(=O)O)c2ccccc2c1=O	2.5
O=C(NCc1ccc(F)cc1)C1CCCN(S(=O)(=O)c2cccc3nonc23)C1 (configuration not stated)	2.1
O=C(NC1CCCCC1)C(CCc1ccccc1)N1CCc2ccccc2C1 (configuration not stated)	0.5
Cc1ccc(-c2cn(CCN)c(-c3ccncc3)n2)cc1	2.0
CC(Cc1ccccc1)N(C)C(=O)CN1C(=O)c2ccccc2C1=O (configuration not stated)	-0.3
COc1cc(S(=O)(=O)NC2CCCCC2C)ccc1-n1cnnn1 (configuration not stated)	14.0*	TTR inh HuH7=-10.6;TTR up confirm=-0.2
CCOc1ccc(NC(=O)C(NC(=O)C2CCC(C)CC2)C(C)C)cc1 (configuration not stated)	0.7
O=C(OCc1ccccc1F)c1cc2ccccc2cc1O	10.7*	TTR inh HuH7=-3.6;TTR up confirm=0.9
O=C(Cn1ccc(C(F)(F)F)n1)N/N=C/c1cccs1	-1.4
CC(C)(C)c1ccc(C(=O)Nc2cc(Cl)ccc2-c2nn[nH]n2)cc1	-2.9
C/C(=N\NC(=O)C(O)c1ccccc1)c1ccc(Cl)cc1 (configuration not stated)	23.5*	TTR inh HuH7=-10.7;TTR up confirm=0.4
CC1CCCCC1NS(=O)(=O)c1ccc(-n2cnnn2)cc1 (configuration not stated)	0.5
CC(C(=O)NC1CCCCC1)N(Cc1ccc(F)cc1)C(=O)c1snc(C(N)=O)c1N (configuration not stated)	2.2
COc1cccc(NC(=O)N(C2CCCCC2)C(C)c2cccs2)c1 (configuration not stated)	13.2*	TTR inh HuH7=-10.8;TTR up confirm=-1.0
Cc1nn(C(C)C(=O)NCCCN(Cc2ccccc2)C(C)C)c(=O)c2c1sc1ccccc12 (configuration not stated)	10.3*	TTR inh HuH7=-15.4;TTR up confirm=1.9
CCOc1ccc(NC(=O)CN2CCN(CC(=O)Nc3ccc(C(=O)OC)cc3)CC2)cc1	-1.0
CC(C)(C)S(=O)N1Cc2cc(CO)cc(-c3ccccc3)c2[C@H]1CCO (some centres not stated)	-0.3
OC(c1ccccc1)(c1ccccc1)C1CCN(CCCOc2ccc(Cl)cc2)CC1	-1.1
O=C(NCCOc1ccccc1)c1cccc(S(=O)(=O)N2CCN(Cc3ccccc3)CC2)c1	-1.1
C#CCCC(=O)Nc1sc2c(c1-c1nc3ccccc3s1)CCN(C(C)C)C2	-0.1
COc1ccc(C(=O)NNC(=O)C(=O)Nc2ccc(C)c(Cl)c2)cc1	1.0
COc1ccc([C@@H]2[C@@H]3C(=O)N(C(C)(C)C)C(=O)[C@@H]3[C@]3(Cc4ccccc4)C(=O)N(c4ccc(C)cc4)C(=O)N23)cc1	-0.6
O=C(CCC(=O)N1CCCCCC1)NCc1ccc(F)cc1	0.1
Cc1ccc(NC(=S)Nc2cccc(-c3n[nH]c(=S)o3)c2)cc1	74.0*	TTR inh HuH7=0.6;TTR up confirm=0.1
Cc1ccccc1Cn1ccc2ccc(-c3ccc4ccn(Cc5ccccc5)c4c3)cc21	-0.7
SMILES	TTR transcr act	others
O=C(NC1CCCCC1)c1ccc(CS(=O)Cc2ccccc2Cl)o1 (configuration not stated)	1.3
O=C(CN1C(=O)NC2(CCCCC2)C1=O)NCCCSc1ccccc1	1.0
CC(=O)c1sc2nc(-c3ccc(C)cc3)c3c(c2c1N)CCCC3	2.9
O=C(CN1C2=NCCN2c2ccccc21)c1ccc(Br)s1	-0.8
CCCCCc1ccc(NC(=O)O[C@@H]2CC[C@@]34CCCN3C(=O)CCC[C@H]4C2)cc1	-1.7
CCOC(=O)[C@@H]1CSCCS(=O)(=O)N1C(=O)[C@H](C)NC(=O)OC(C)(C)C	3.5
COc1c(N)c2c(c([N+](=O)[O-])c1OC)C(=O)OC2	0.6
Cc1ccc(-c2nc3ncccn3c2NC(=O)Nc2ccc(OC(F)(F)F)cc2)cc1	4.0
CN(CC(=O)N(CCO)Cc1ccccc1)S(=O)(=O)c1ccc2c(c1)c(=O)n(C)c(=O)n2C	4.8
Nc1c(C(=O)NCC(O)c2ccccc2)cnn1-c1ccccc1 (configuration not stated)	-0.4
O=C(Nc1ccc(Cl)cc1)C1Cc2c(-c3ccc(Cl)cc3)ccnc2O1 (configuration not stated)	1.3
CCC(c1nnc(SCC(=O)Nc2ccc(C(N)=O)cc2)n1Cc1ccccc1)N(C)C (configuration not stated)	-0.4
O=C(CN1C(=O)NC2(CCCC2)C1=O)NC(c1ccccc1)c1ccccc1	-0.9
COc1ccc2[nH]c3c(c2c1)CCN[C@]31C(=O)N(Cc2cn(Cc3ccccc3)nn2)c2ccc(F)cc21	-0.7
COc1ccccc1CNS(=O)(=O)c1cc2c3c(c1)C(C)C(=O)N3CCC2 (configuration not stated)	-0.6
CC1(c2nnnn2-c2ccc(F)cc2)CCCC(=O)N1CCc1c[nH]c2ccccc12 (configuration not stated)	-0.3
Cc1cc(C)c(NC(=O)COC(=O)C2CCCO2)c(C)c1 (configuration not stated)	0.2
C[C@H]1[C@H](c2ccccc2)OC(O)([C@H](Cc2ccccc2)NC(=O)OC(C)(C)C)CN1C (some centres not stated)	-0.2
CCOc1ccc(S(=O)(=O)n2ccc(C)n2)cc1	-3.7
COc1ccc(C2CCCN2C(=S)Nc2cccc(C)c2C)cc1OC (configuration not stated)	-0.2
CCNC(=O)CCc1nc(-c2ccc(C(C)C)cc2)no1	0.3
COc1ccc(OC)c(/C=C2\SC(=S)N(C(C(=O)O)c3ccccc3)C2=O)c1 (configuration not stated)	16.3*	TTR inh HuH7=10.6;TTR up confirm=-1.1
Cc1ccsc1C(=O)Nc1nnc(-c2ccco2)o1	16.2*	TTR inh HuH7=0.1;TTR up confirm=0.5
CC(C)CN1C(=O)C[C@]2(C(=O)N(C)c3ccc(NC(=O)c4cc(F)ccc4F)cc32)C1c1ccccc1 (some centres not stated)	-1.6
O=C(NCCc1c[nH]c2ccccc12)OCc1cn(Cc2cccc(C(F)(F)F)c2)nn1	-2.6
SMILES	TTR transcr act	others
COc1ccc(-c2cc(=O)c3c(C)cc(O)cc3o2)cc1	-2.2
S=C(Nc1ccccc1Cl)OCCN1CCCC12CCC(c1ccccc1)CC2 (configuration not stated)	2.3
Cc1nc(-c2nnc(SCC(=O)Nc3ccc(Cl)cc3)n2C)cs1	23.4*	TTR inh HuH7=-23.9;TTR up confirm=-0.4
COc1ccccc1N1CCN(S(=O)(=O)CCNC(=O)C2CCCC2)CC1	-0.7
CC1(c2nnnn2Cc2ccccc2)CCC(=O)N1CCc1ccccc1F (configuration not stated)	11.2*	TTR inh HuH7=-11.3;TTR up confirm=-0.1
O=C(CSc1nnc2ccc(-c3ccc(F)cc3)nn12)N1CCOCC1	-1.9
COC(=O)c1ccc[n+](CC(=O)Nc2ccc(OC(F)F)cc2)c1	6.6
Nc1[nH]c(C(=O)c2ccccc2)c(-c2cccc3ccccc23)c1C(=O)c1c(-c2ccccc2)[nH]c2ccccc12	-2.1
CCOC(=O)C(=O)Nc1ccccc1C(=O)NC(C)C	0.2
COCCCNC(=O)c1csc([C@H]2C[C@H](O)[C@@H](CO)O2)n1	1.4
O=C1CCC[C@H]2C[C@H](NCc3ccc(Cl)c(C(F)(F)F)c3)CC[C@]23CCCN13	-0.8
Cc1ccc(Cc2c(-c3cccc(Cl)c3)nc3cc(C)c(Br)c(C)n23)cc1	0.5
COc1ccc(C2CC(c3ccc(OC)c(OC)c3)=NN2S(C)(=O)=O)cc1 (configuration not stated)	-0.8
C[C@H]1[C@@H](N(C)CC2CCCCC2)CC[C@@]23CCCN2C(=O)CCC[C@@H]13	4.3
COc1ccc(C(=O)c2[nH]c(N)c(C(=O)NCCc3c[nH]c4ccccc34)c2-c2ccc(C(F)(F)F)cc2)cc1	-0.2
CCC[C@H]1[C@@H](OC(=O)N2CCN(c3ccccc3)CC2)CC[C@@]23CCCN2C(=O)CCC[C@@H]13	-2.1

Assay outcomes: PubChem, The Scripps Research Institute Molecular Screening Center
